According to PubChem BioAssay:
For some of these results: Potency and affinity values are given separately. Activity calls are given as the source filed them. Unless noted, no rule for the calls is given here.

How the values were obtained:
[1] = antimalarial activity against Dd2 strain (AID 2302;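 active = growth inhibition above 50% at the single 2 µM test dose, taken to imply half-maximal potency below 2 µM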;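 also: 0% = DMSO untreated growth and 100% = chloroquine plus artemisinin killed control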); settings: P. falciparum Dd2 in RBCs, LDH growth readout, 72 h; at 2 µM; active compounds read high
[2] = HepG2 cytotoxicity, primary screen, cytotoxicity control for P. falciparum antimalarial project, cell-based, ATP luminescence (AID 2303;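 active = inhibition above 50%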;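 also: 0% = DMSO wells and 100% = digitonin-killed cells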); settings: HepG2 viability, 24-48 h, at 10 µM, active compounds read high
[3] = biological target: L-lactate dehydrogenase (Plasmodium falciparum (isolate CDC / Honduras)) (UniProt Q27743); assay: PfLDH activity inhibition – cell lysate, 3D7 strain, counter-screen for P. falciparum growth inhibition project (AID 2304);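 also: 0% = vehicle and 100% = reference inhibitor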; settings: P. falciparum 3D7 crude extract, LDH APAD/NBT absorbance; at 2 µM; active compounds read high
[4] = inhibition of 3D7 malaria parasite growth – strain 3D7 (AID 2306);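 also: 0% = DMSO wells and 100% = chloroquine plus artemisinin control wells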; settings: P. falciparum 3D7 erythrocytic growth, LDH absorbance, 72 h; at 2 µM; active compounds read high
[5] = biological target: Calcium-dependent protein kinase 1 (Plasmodium falciparum (isolate 3D7)) (UniProt P62344); assay: PfCDPK1 kinase inhibitors, biochemical, TCAMS library (AID 1159585; cut-off not given, nearly all actives have IC50 up to about 0.98 µM;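 also: inhibitors leave more ATP so luminescence rises with inhibition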); settings: recombinant PfCDPK1, Kinase-Glo ATP depletion luminescence
[6] = biological target: Plasmodium falciparum protein kinase 6 (PK6, PF3D7_1337100) (UniProt Q8IDW1); assay: PfPK6 kinase inhibitors, biochemical, TCAMS library (AID 1159586); settings: recombinant PfPK6, Kinase-Glo ATP depletion luminescence
[7] = biological target: Protein kinase 7 (PK7), Plasmodium falciparum 3D7 (PF3D7_0213400) (UniProt Q7YTF7); assay: inhibition of Plasmodium PK7 catalytic activity – biochemical, TCAMS antimalarial set, Kinase-Glo luminescence (AID 1159587); settings: recombinant PfPK7, Kinase-Glo ATP depletion luminescence
[8] = biological target: Calcium-dependent protein kinase 4 (Plasmodium falciparum (isolate 3D7)) (UniProt Q8IBS5); assay: PfCDPK4 kinase inhibitors, biochemical, TCAMS library (AID 1159588; cut-off not given, nearly all actives have IC50 up to about 0.91 µM); settings: recombinant PfCDPK4, Kinase-Glo ATP depletion luminescence
Sequence of Calcium-dependent protein kinase 4 (Plasmodium falciparum (isolate 3D7)) (Q8IBS5 whole entry, looked up): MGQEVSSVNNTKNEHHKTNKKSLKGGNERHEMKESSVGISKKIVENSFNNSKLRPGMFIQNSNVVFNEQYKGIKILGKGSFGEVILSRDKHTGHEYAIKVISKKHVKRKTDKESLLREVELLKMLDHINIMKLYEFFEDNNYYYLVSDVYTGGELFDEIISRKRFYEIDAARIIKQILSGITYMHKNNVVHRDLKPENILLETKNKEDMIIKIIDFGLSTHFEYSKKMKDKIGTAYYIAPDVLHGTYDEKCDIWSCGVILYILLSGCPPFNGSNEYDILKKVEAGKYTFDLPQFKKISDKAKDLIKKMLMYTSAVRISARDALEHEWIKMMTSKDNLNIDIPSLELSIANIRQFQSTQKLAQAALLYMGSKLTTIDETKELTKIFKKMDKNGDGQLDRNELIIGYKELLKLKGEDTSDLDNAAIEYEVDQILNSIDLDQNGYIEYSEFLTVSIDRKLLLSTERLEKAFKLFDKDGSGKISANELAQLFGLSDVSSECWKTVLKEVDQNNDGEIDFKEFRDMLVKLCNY

Sequence of Calcium-dependent protein kinase 1 (Plasmodium falciparum (isolate 3D7)) (P62344 whole entry, looked up): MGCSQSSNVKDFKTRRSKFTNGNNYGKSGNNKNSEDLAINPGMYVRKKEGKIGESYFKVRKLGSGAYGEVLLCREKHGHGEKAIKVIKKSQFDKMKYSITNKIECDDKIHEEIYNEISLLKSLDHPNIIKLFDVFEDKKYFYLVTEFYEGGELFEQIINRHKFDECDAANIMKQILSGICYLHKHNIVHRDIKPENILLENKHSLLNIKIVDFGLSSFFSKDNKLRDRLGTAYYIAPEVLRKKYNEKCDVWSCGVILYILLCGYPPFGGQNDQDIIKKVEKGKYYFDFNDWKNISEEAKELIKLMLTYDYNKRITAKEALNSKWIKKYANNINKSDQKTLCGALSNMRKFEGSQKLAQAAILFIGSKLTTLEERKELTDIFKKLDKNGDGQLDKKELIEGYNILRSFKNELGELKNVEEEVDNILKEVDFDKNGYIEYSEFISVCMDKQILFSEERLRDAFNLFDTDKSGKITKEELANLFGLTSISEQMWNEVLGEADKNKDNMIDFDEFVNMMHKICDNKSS
Sequence of L-lactate dehydrogenase (Plasmodium falciparum (isolate CDC / Honduras)) (Q27743 whole entry, looked up): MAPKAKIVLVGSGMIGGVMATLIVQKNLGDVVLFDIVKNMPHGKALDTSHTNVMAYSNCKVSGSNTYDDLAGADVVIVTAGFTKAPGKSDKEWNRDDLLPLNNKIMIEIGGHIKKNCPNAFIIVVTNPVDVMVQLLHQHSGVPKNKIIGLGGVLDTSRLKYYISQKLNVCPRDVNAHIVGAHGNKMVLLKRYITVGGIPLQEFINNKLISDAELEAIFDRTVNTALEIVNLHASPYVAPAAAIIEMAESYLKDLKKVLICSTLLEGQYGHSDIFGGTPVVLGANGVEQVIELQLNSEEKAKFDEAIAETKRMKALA
Sequence of Plasmodium falciparum protein kinase 6 (PK6, PF3D7_1337100) (Q8IDW1 1-305): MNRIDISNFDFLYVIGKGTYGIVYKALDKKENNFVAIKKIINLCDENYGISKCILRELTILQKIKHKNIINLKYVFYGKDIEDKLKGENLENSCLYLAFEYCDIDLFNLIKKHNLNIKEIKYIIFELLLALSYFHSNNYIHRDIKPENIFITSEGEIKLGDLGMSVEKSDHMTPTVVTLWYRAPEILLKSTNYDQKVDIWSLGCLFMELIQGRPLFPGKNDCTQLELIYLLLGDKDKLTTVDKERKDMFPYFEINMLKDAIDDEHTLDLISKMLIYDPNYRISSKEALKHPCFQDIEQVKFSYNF
Sequence of Protein kinase 7 (PK7), Plasmodium falciparum 3D7 (PF3D7_0213400) (Q7YTF7 1-343): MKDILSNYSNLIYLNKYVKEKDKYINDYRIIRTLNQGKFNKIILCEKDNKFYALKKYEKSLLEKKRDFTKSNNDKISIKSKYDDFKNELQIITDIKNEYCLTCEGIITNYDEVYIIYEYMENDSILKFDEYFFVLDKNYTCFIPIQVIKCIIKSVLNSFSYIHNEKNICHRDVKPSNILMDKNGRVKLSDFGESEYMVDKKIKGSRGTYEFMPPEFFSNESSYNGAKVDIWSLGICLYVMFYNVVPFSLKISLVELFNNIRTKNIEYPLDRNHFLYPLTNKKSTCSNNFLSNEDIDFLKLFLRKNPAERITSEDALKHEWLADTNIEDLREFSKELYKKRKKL

CCN(CC)C(=O)C(=O)c1c[nH]c2ccc(Cl)cc12
active: growth inhibition [1] 96% | growth inhibition [4] 96%
inactive: inhibition [2] 1% | inhibition [3] 0% | outcome [5] | outcome [6] | outcome [7] | outcome [8]

FC(F)(F)c1cccc(CCNc2nccc(NCc3ccccc3Cl)n2)c1
inactive: growth inhibition [1] 38% | inhibition [2] 31% | inhibition [3] 1% | outcome [5] | outcome [6] | outcome [7] | outcome [8]
active: growth inhibition [4] 89%

Nc1ccc(-c2cc(Cl)cc(Cl)c2)cc1-c1cc2ccccc2[nH]1
active: growth inhibition [1] 97% | growth inhibition [4] 101%
inactive: inhibition [2] -9% | inhibition [3] 0% | outcome [5] | outcome [6] | outcome [7] | outcome [8]

C[C@@H](CC1CCCCC1)OC(=O)N(C)[C@@H]1CCN(C#N)C1
active: growth inhibition [1] 96% | growth inhibition [4] 95%
inactive: inhibition [2] 5% | inhibition [3] 3% | outcome [5] | outcome [6] | outcome [7] | outcome [8]

CN(C)c1ccc2nc(N)nc(N)c2c1Cl
active: inhibition [2] 68% | growth inhibition [4] 98%
inactive: growth inhibition [1] -1% | inhibition [3] 2% | outcome [5] | outcome [6] | outcome [7] | outcome [8]

CCOC(=O)c1c(SCc2cccc(F)c2F)[nH]c2ccccc2c1=O
inactive: inhibition [2] 1% | inhibition [3] -2% | outcome [5] | outcome [6] | outcome [7] | outcome [8]
active: growth inhibition [1] 95% | growth inhibition [4] 98%

CC1CCCN(Cc2cc(Cl)cc(Cl)c2O)C1 (stereo not drawn)
inactive: inhibition [2] 22% | inhibition [3] 5% | outcome [5] | outcome [6] | outcome [7] | outcome [8]
active: growth inhibition [1] 77% | growth inhibition [4] 89%

CCc1cc(Br)c2c(c1)C(NCCCNc1cc(=O)c3ccccc3[nH]1)CCN2 (stereo not drawn)
inactive: growth inhibition [1] 20% | inhibition [2] 13% | inhibition [3] -1% | outcome [5] | outcome [6] | outcome [7] | outcome [8]
active: growth inhibition [4] 94%

CCc1c(CCNCC/C=C/CCNCCc2ccc(OC)c(OC)c2CC)ccc(OC)c1OC
active: growth inhibition [4] 100%
inactive: growth inhibition [1] 7% | inhibition [2] 41% | inhibition [3] 3% | outcome [5] | outcome [6] | outcome [7] | outcome [8]

Oc1ccc(-c2ccccc2)cc1CNC1CCCCC1
inactive: inhibition [2] 24% | inhibition [3] -3% | outcome [5] | outcome [6] | outcome [7] | outcome [8]
active: growth inhibition [1] 100% | growth inhibition [4] 95%

CC(NC(=O)c1ccc(O)c(-c2ccc(Cl)c(Cl)c2)c1)C(=O)NC1CCCCC1 (stereo not drawn)
inactive: inhibition [2] -5% | inhibition [3] -2% | outcome [5] | outcome [6] | outcome [7] | outcome [8]
active: growth inhibition [1] 82% | growth inhibition [4] 96%

CCCN(CCC)S(=O)(=O)c1ccc(C(=O)Nc2nc3ccc(-c4cc(=O)[nH]c(Nc5ccccc5Cl)n4)cc3[nH]2)cc1
active: growth inhibition [1] 98% | growth inhibition [4] 100%
inactive: inhibition [2] 1% | inhibition [3] -4% | outcome [5] | outcome [6] | outcome [7] | outcome [8]

CCOc1cc(C)ccc1C1CCN(CCCCNC(=O)c2cnc(-c3ccc(C(F)(F)F)cc3)[nH]2)CC1
inactive: inhibition [2] 16% | inhibition [3] 2% | outcome [5] | outcome [6] | outcome [7] | outcome [8]
active: growth inhibition [1] 97% | growth inhibition [4] 95%

CNCCNCc1ccc(-c2ccc(-c3nc4ccc(C(F)(F)F)cc4[nH]3)cc2)cc1
inactive: inhibition [2] 28% | inhibition [3] 1% | outcome [5] | outcome [6] | outcome [7] | outcome [8]
active: growth inhibition [1] 92% | growth inhibition [4] 99%

FC(F)(F)c1ccc2nc(-c3cccc(-c4cccc(CNCc5cnn(-c6ccccc6)n5)c4)c3)[nH]c2c1
inactive: growth inhibition [1] 28% | inhibition [2] 6% | inhibition [3] -5% | outcome [5] | outcome [6] | outcome [7] | outcome [8]
active: growth inhibition [4] 100%

N#Cc1cccc(C(=O)N2CCOC(CCN3CCC(c4ccccc4)CC3)(c3ccc(Cl)c(Cl)c3)C2)c1 (stereo not drawn)
active: inhibition [2] 51% | growth inhibition [4] 87%
inactive: growth inhibition [1] 49% | inhibition [3] 0% | outcome [5] | outcome [6] | outcome [7] | outcome [8]

COc1cc(NC(=O)/C=C/c2cc(F)cc(F)c2F)cc(OCCN2CCCCC2)c1
active: growth inhibition [1] 80% | growth inhibition [4] 102%
inactive: inhibition [2] 10% | inhibition [3] 0% | outcome [5] | outcome [6] | outcome [7] | outcome [8]

CC1CCCN(C(=O)C(C)Nc2cc(Cl)ccc2N2CCOCC2)C1 (stereo not drawn)
inactive: inhibition [2] -1% | inhibition [3] -5% | outcome [5] | outcome [6] | outcome [7] | outcome [8]
active: growth inhibition [1] 96% | growth inhibition [4] 101%

Cc1cc(-c2cccc(CNC3CCN(C)CC3)c2)ccc1S(=O)(=O)NCCc1ccccn1
inactive: inhibition [2] 22% | inhibition [3] 2% | outcome [5] | outcome [6] | outcome [7] | outcome [8]
active: growth inhibition [1] 72% | growth inhibition [4] 97%

Cc1cccc2[nH]c(-c3ccc(-c4cccc(NC(=O)CCc5cnc[nH]5)c4)cc3)nc12
active: growth inhibition [4] 101%
inactive: growth inhibition [1] 14% | inhibition [2] 13% | inhibition [3] 4% | outcome [5] | outcome [6] | outcome [7] | outcome [8]

C(=Cc1ccccc1)C=NNc1ccnc2ccccc12
inactive: inhibition [2] 24% | inhibition [3] 5% | outcome [5] | outcome [6] | outcome [7] | outcome [8]
active: growth inhibition [1] 100% | growth inhibition [4] 100%

O=C(Nc1cccc(CN2CCCN(Cc3ccccc3)CC2)c1)c1cc2ccccc2s1
inactive: growth inhibition [1] 28% | inhibition [2] 41% | inhibition [3] 1% | outcome [5] | outcome [6] | outcome [7] | outcome [8]
active: growth inhibition [4] 87%

c1cc(-c2ccc(CN3CCCC3)cc2)cc(-c2nc3ccccc3[nH]2)c1
active: growth inhibition [1] 52% | growth inhibition [4] 100%
inactive: inhibition [2] 25% | inhibition [3] 0% | outcome [5] | outcome [6] | outcome [7] | outcome [8]

Fc1ccc(Nc2n[nH]c(CNC3CCN(Cc4ccc(Cl)c(Cl)c4)CC3)n2)cc1
inactive: growth inhibition [1] 36% | inhibition [2] 18% | inhibition [3] 5% | outcome [5] | outcome [6] | outcome [7] | outcome [8]
active: growth inhibition [4] 101%

NC(=O)c1ccsc1NC(=O)CNC(c1ccccc1)c1ccc(Cl)cc1 (stereo not drawn)
inactive: inhibition [2] 25% | inhibition [3] -3% | outcome [5] | outcome [6] | outcome [7] | outcome [8]
active: growth inhibition [1] 89% | growth inhibition [4] 83%

c1cc2nc(CCCc3nc4ccc(C5=N[C@H]6CCCC[C@H]6N5)cc4[nH]3)[nH]c2cc1C1=N[C@@H]2CCCC[C@@H]2N1
active: growth inhibition [1] 84% | growth inhibition [4] 85%
inactive: inhibition [2] 10% | inhibition [3] -2% | outcome [5] | outcome [6] | outcome [7] | outcome [8]

O=[N+]([O-])c1cccc(-n2nc(NCc3ccc(Cl)cc3)nc2-c2ccc(F)c(C(F)(F)F)c2)c1
inactive: inhibition [2] 6% | inhibition [3] -3% | outcome [5] | outcome [6] | outcome [7] | outcome [8]
active: growth inhibition [1] 93% | growth inhibition [4] 98%

O=C(NC1c2ccccc2Oc2ccccc21)c1ccccc1O
active: growth inhibition [4] 95%
inactive: growth inhibition [1] -3% | inhibition [2] -3% | inhibition [3] -1% | outcome [5] | outcome [6] | outcome [7] | outcome [8]

Cc1ccc(NC(=O)c2ccc(Cl)cc2)cc1-c1ccc(C(=O)Nc2ccncc2)cc1
active: growth inhibition [4] 98%
inactive: growth inhibition [1] 5% | inhibition [2] 36% | inhibition [3] 3% | outcome [5] | outcome [6] | outcome [7] | outcome [8]

CCOc1ccc2nc(C)cc(NN=Cc3ccncc3)c2c1
active: growth inhibition [1] 78% | growth inhibition [4] 99%
inactive: inhibition [2] 8% | inhibition [3] 0% | outcome [5] | outcome [6] | outcome [7] | outcome [8]

Cc1ccc(NCC(=O)Nc2ccc(F)c(Cl)c2)cc1S(=O)(=O)N1CCOCC1
inactive: inhibition [2] 2% | inhibition [3] 0% | outcome [5] | outcome [6] | outcome [7] | outcome [8]
active: growth inhibition [1] 97% | growth inhibition [4] 98%

CCCCNc1c(CC)c(C)c(C#N)c2nc3ccccc3n12
inactive: inhibition [2] 3% | inhibition [3] -5% | outcome [5] | outcome [6] | outcome [7] | outcome [8]
active: growth inhibition [1] 100% | growth inhibition [4] 100%

Cc1ccc(Nc2nc(C)cc(NCc3ccc(-n4ccnc4)cc3)n2)cc1
active: growth inhibition [1] 100% | growth inhibition [4] 101%
inactive: inhibition [2] 33% | inhibition [3] 1% | outcome [5] | outcome [6] | outcome [7] | outcome [8]

CCCNC(=O)c1cncc(-c2ccc(CNC(CC)c3ccccc3)cc2)c1 (stereo not drawn)
active: growth inhibition [4] 92%
inactive: growth inhibition [1] 1% | inhibition [2] 20% | inhibition [3] 0% | outcome [5] | outcome [6] | outcome [7] | outcome [8]

Cc1noc(C)c1-c1cccc(CNCc2ccc(-c3ccc(-c4nc5ccccc5[nH]4)s3)cc2)c1
active: growth inhibition [1] 79% | growth inhibition [4] 103%
inactive: inhibition [2] 41% | inhibition [3] -6% | outcome [5] | outcome [6] | outcome [7] | outcome [8]

Cn1cncc1C(=O)Nc1ccc(-c2ccc(-c3nc4ccc(C(F)(F)F)cc4[nH]3)cc2)cc1
active: growth inhibition [4] 102%
inactive: growth inhibition [1] 33% | inhibition [2] 24% | inhibition [3] 5% | outcome [5] | outcome [6] | outcome [7] | outcome [8]

CS(=O)(=O)Nc1ccc(-c2cnc3[nH]cc(-c4ccc(C(=O)O)cc4)c3c2)cc1
inactive: growth inhibition [1] 45% | inhibition [2] -15% | inhibition [3] -1% | outcome [5] | outcome [6] | outcome [7] | outcome [8]
active: growth inhibition [4] 95%

Cn1ccnc1-c1nc2ccccn2c1NCC(=O)Nc1ccccc1N1CCCCC1
inactive: inhibition [2] 16% | inhibition [3] -7% | outcome [5] | outcome [6] | outcome [7] | outcome [8]
active: growth inhibition [1] 57% | growth inhibition [4] 85%

CCCCNCc1ccc(-c2nc(CN(Cc3ccc(Cl)c(Cl)c3)C(=O)CN(C)C)cs2)cc1
active: growth inhibition [1] 51% | growth inhibition [4] 100%
inactive: inhibition [2] 36% | inhibition [3] 7% | outcome [5] | outcome [6] | outcome [7] | outcome [8]

CCOc1cc2ncnc(Nc3ccc(OCc4c(F)cccc4F)c(OC)c3)c2cc1OCC
active: growth inhibition [1] 60% | growth inhibition [4] 96%
inactive: inhibition [2] 7% | inhibition [3] -2% | outcome [5] | outcome [6] | outcome [7] | outcome [8]

O=C(Nc1cccc(C(F)(F)F)c1)NC1CCN(c2ccnc3cc(Cl)ccc23)C1 (stereo not drawn)
active: growth inhibition [1] 89% | growth inhibition [4] 101%
inactive: inhibition [2] 18% | inhibition [3] 6% | outcome [5] | outcome [6] | outcome [7] | outcome [8]
